Laboratory results from PubChem BioAssay (NCI).
This is part of a sample that, as a whole, favours compounds with a hit. Of some 83,000 tested, about 20% had one in any assay.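 Assay: single dose, 48 h. Readout: percent growth (0 = no net growth; negative = cell death). Active: <10.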 A number with no mark means an inactive call. Active and inactive are the calls of the source.

Legend:
Assay in all cases: NCI-60 one-dose screen, 48 h (100 = growth as untreated, 0 = no growth, -100 = all killed)
Conditions in all cases: 10 µM unless noted
DU-145 prostate = system: DU-145 prostate
K-562 leukemia = system: K-562 leukemia
MALME-3M melanoma = system: MALME-3M melanoma
MDA-MB-231 breast = system: MDA-MB-231 breast
RXF 393 renal = system: RXF 393 renal
SF-268 CNS = system: SF-268 CNS
SF-295 CNS = system: SF-295 CNS
SF-539 CNS = system: SF-539 CNS
UACC-257 melanoma = system: UACC-257 melanoma
M14 melanoma = system: M14 melanoma

SMILES | growth (DU-145 prostate) | growth (K-562 leukemia) | growth (MALME-3M melanoma) | growth (MDA-MB-231 breast) | growth (RXF 393 renal) | growth (SF-268 CNS) | growth (SF-295 CNS) | growth (SF-539 CNS) | growth (UACC-257 melanoma) | growth (M14 melanoma)
C/C(=N/NC(N)=S)c1ccc(C)cc1 | 100% | 58% | 102% | 97.4% | 97.4% | 98.7% | 93.3% | 100% | 89.2% | 82.7%
O=C(O)c1cccc2cccc(-c3c4ccc(=O)c(O)c-4oc4c(O)c(O)ccc34)c12 | 98.2% | 70.6% | 102% | 83% | 94.4% | 92.8% | 103% | 89.4% | 110% | 92.5%
CC(=O)N1CC(=O)NC1=S | 105% | 97.4% | 95% | 98.3% | 104% | 98.2% | 102% | 101% | 90.4% | 95.1%
CCCCCCN(CCCCCC)CCCNc1nccc2ccccc12 | 26.5% | 0.764% (active) | -58.6% (active) | 1.89% (active) | 29.5% | 33.2% | -50.8% (active) | -23.2% (active) | 41.7% | -41.3% (active)
CC(C)=CCCC(C)C1=C(O)C(=O)C(C)=CC1=O (stereo unspecified) | 99.6% | -45.3% (active) | 69.3% | 40.5% | 58.5% | 93.7% | 120% | 96.3% | 120% | 107%
Nc1nc(N)c2cc(Sc3cccc(C(F)(F)F)c3)ccc2n1 | 28.6% | 8.39% (active) | 31.5% | 45.3% | 42.8% | 29.5% | – | 28.6% | 27.4% | 13.6%
C/C(=N\NC(=S)N1CC2CCC(CC2)C1)c1ccccn1 | 19.4% | 3.3% (active) | -1.66% (active) | 15.7% | -7.47% (active) | 15.5% | – | 3.7% (active) | 5.97% (active) | -32.4% (active)
CN=C(N)N/N=C(\C)c1ccc2c(c1)Cc1ccccc1-2 | -85.9% (active) | -81.5% (active) | -85% (active) | -67.5% (active) | -28.4% (active) | -44.2% (active) | -51.9% (active) | – | -70.3% (active) | -96.1% (active)
CC(C)=C1C=C2CC[C@@H]3[C@](C)(CCC[C@@]3(C)C(=O)O)[C@H]2CC1 | 105% | 84.3% | 91.3% | 99.6% | 112% | 97% | 95.8% | 97.5% | – | 100%
Cc1nc(Sc2nc3ccc([N+](=O)[O-])cc3s2)sc1C | 31.1% | 3.13% (active) | -14.3% (active) | -15.6% (active) | -2.1% (active) | 18.7% | 82.1% | – | 36.8% | 11.5%
CC(C)Nc1ccc(Nc2ccc(NC(C)C)cc2)cc1 | 63.1% | 24.6% | 35.8% | 33.3% | 77.5% | 63.5% | 67.6% | – | 23.7% | 72%
CN1CSC(=S)N(Cc2ccccc2)C1 | 110% | 49.9% | 99.3% | 90.7% | 83.1% | 105% | 106% | – | 84.3% | 92%
Oc1ccc(Cl)cc1Cc1cc(Cl)ccc1O | 38.2% | 21.1% | 16.3% | 23.3% | 50.4% | 22.5% | 41.3% | – | 41.6% | 25.2%
Cc1cc(C)c(C#N)c(Sc2nc(C)c([N+](=O)[O-])c(C)c2C#N)n1 | 41.7% | 14.5% | 36.1% | 91.4% | 55.2% | 81.6% | 84.1% | 49.5% | – | 54.2%
N=C(N)Sc1cccc[n+]1[O-] | 35.5% | 33.2% | 22.2% | 59.6% | 22.2% | 62.6% | 68.7% | – | 58% | 18.4%
Fc1ccc(NCCS)cc1 | 107% | 101% | 108% | 102% | 108% | 102% | – | 103% | 102% | 103%
Cn1ccc(=Nc2ccc(NC(=O)c3ccc(N=c4ccn(C)c5ccc([N+](=O)[O-])cc45)cc3)cc2)cc1 | 47% | 96% | 61.9% | 56.6% | -0.0973% (active) | 37.1% | 105% | – | 86.9% | 76.8%
Cc1cc(C(N)=O)cc(C)c1C(=O)OCCCl | 99.2% | 93.6% | 101% | 105% | 117% | 95% | 99.7% | 101% | – | 108%
O=C1Nc2ccc(Br)cc2C1=O | 99.5% | 87.2% | 102% | 96.7% | 119% | 93.6% | 99.1% | 98.3% | – | 98.4%
CC1C(c2ccccc2)OCCN1C(=S)Nc1ccc(S(=O)(=O)N2CCCCC2)cc1 (stereo unspecified) | 104% | 109% | 96.5% | 86% | 95.5% | 109% | 99.2% | – | 91.5% | 94.5%
CCc1cnc2ccccc2c1/C=C/c1ccc(N(C)C)cc1 | 68.4% | 13% | 50.7% | 38.8% | 63% | 57.4% | 26% | – | 56.4% | 28.2%
O=C(c1ccccc1)C(Br)[N+](=O)[O-] (stereo unspecified) | 105% | 25.8% | 54.4% | 93.2% | 117% | 102% | 101% | – | 79% | 84.3%
O=S(=O)(O)c1cnccn1 | 110% | 106% | 108% | 108% | 114% | 102% | 101% | 97.2% | – | 100%
Cc1oc2c(C)c3oc(=O)cc(C)c3cc2c1CCl | 72.8% | 59% | 95.8% | 81.7% | 83.6% | 75.9% | 87% | – | 88.9% | 93.2%
CCN1CCCC(Nc2cc(C)nc(/N=C(/N)Nc3ccc(Cl)c(Cl)c3)n2)C1 (stereo unspecified) | 30.3% | -69.2% (active) | -70.6% (active) | -56.6% (active) | -81.3% (active) | -54.4% (active) | – | -73.7% (active) | -84.9% (active) | -77.9% (active)
Oc1c(Cl)cc(Cl)cc1C(c1cc(Cl)cc(Cl)c1O)C(Cl)(Cl)Cl | 19.3% | 9.05% (active) | -27% (active) | -25.1% (active) | -30.7% (active) | 11.6% | – | 4.37% (active) | -24.9% (active) | 17.9%
N=C1C=C(N)C(=O)c2ccccc21 | -99.5% (active) | -4.96% (active) | -83.7% (active) | -12.5% (active) | -97.1% (active) | -68.4% (active) | – | -95.8% (active) | -77.2% (active) | -86.5% (active)
Cc1cc(=O)oc2cc(O)cc(O)c12 | 103% | 102% | 90% | 89.8% | 114% | 97.7% | 103% | 92.4% | – | 102%
Cc1cccc2c(N)c3ccccc3nc12 | 6.74% (active) | 6.25% (active) | -37.2% (active) | -24.2% (active) | -48.2% (active) | -1.12% (active) | 5.09% (active) | – | -22.2% (active) | -55% (active)
